Measurements from PubChem BioAssay.
Active and inactive are the calls of the source. Unless noted, no rule for the calls is given here.

Columns and labels:
[1] = system: Wnt5a (protein binding on small-molecule microarray); assay: Wnt5a binders on small-molecule microarray, primary screen, biophysical, 635/667 nm fluorescence (AID 1142); settings: 635 nm fluorescence, higher = more signal;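 also: fluorescence read at 667 nm with signal to noise per printed feature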
[2] = cell viability in Huh7 cells, primary screen, cytotoxicity control for HCV replication inhibitor project, CellTiter-Glo luminescence, basal, 48 h (AID 1143); settings: Huh7 HCV replicon, higher = more signal, called active from +8 up or from −8 down;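 also: Huh7 hepatoma cells carrying a hepatitis C replication reporter with no stimulus; test concentration not given here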
[3] = P. aeruginosa biofilm formation inhibitors, primary screen, PAO1 strain, BacTiter-Glo luminescence, LB-PBS (AID 1144); settings: 12 h, higher = more signal
[4] = CREB reporter modulators without forskolin, primary screen, cell-based, PC12, CRE-LacZ reporter, unstimulated (AID 1145); settings: no forskolin, luminescence, 4.5 h, higher = more signal, called active from +8 up or from −8 down
[5] = CREB reporter modulators under forskolin, primary screen, cell-based, PC12, CRE-LacZ reporter, forskolin-stimulated (AID 1146); settings: luminescence, 4.5 h, higher = more signal, called active from +8 up or from −8 down;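 also: PC12 cells with 6xCRE LacZ reporter stimulated by forskolin 10 µM; beta-galactosidase reporter signal reflecting CREB driven transcription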
[6] = molecular target: Streptavidin (Streptomyces avidinii) (UniProt P22629); assay: streptavidin binders on small-molecule microarray, primary screen, artefact control for SMM compound annotation, biophysical, 635/667 nm fluorescence (AID 1147); settings: streptavidin binding, higher = more signal;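 also: signal reflects streptavidin binding to arrayed compounds as a control protein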
Streptavidin (Streptomyces avidinii), sequence (P22629 whole entry, looked up): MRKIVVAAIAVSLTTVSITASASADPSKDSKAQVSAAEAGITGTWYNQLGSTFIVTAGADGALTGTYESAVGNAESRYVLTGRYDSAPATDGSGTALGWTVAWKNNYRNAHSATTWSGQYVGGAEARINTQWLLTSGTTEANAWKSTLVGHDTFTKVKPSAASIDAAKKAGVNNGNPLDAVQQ

[7] = small-molecule binders of probe aInhba, primary screen, biochemical, small-molecule microarray, 635/667 nm fluorescence (AID 1148); settings: higher = more signal;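 also: score merges 667nm spot fluorescence with signal-to-noise for antibody binding to printed compounds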
Torsin-1A (Homo sapiens) [8] = molecular target: Torsin-1A (Homo sapiens) (UniProt O14656); assay: torsin A binders from cell lysate, primary screen, small-molecule microarray, wild-type, 635/667 nm (AID 1149); settings: COS7 hTOR1A-WT lysate, 635 nm fluorescence, higher = more signal
Torsin-1A (Homo sapiens), sequence (O14656 whole entry, looked up): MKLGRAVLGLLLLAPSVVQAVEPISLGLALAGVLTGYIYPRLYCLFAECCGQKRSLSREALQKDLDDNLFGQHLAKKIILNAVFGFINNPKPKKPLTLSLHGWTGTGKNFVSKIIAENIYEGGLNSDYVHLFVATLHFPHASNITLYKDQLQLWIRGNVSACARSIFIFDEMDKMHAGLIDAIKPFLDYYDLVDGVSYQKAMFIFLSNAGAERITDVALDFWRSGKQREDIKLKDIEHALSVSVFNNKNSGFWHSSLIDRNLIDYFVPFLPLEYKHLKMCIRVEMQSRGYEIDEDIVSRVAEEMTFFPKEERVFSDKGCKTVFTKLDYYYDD

Torsin-1A (Homo sapiens) [9] = molecular target: Torsin-1A (Homo sapiens) (UniProt O14656); assay: small-molecule binders of mutant TOR1A in lysate, primary screen, cell lysate, small-molecule microarray, COS7 lysate, 635/667 nm fluorescence (AID 1150); settings: COS7 hTOR1A mutant lysate, 635 nm fluorescence, higher = more signal;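 also: score pools 667 nm emission and signal to noise measuring lysate protein binding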
[10] = system: Sonic hedgehog protein (Shh); assay: small-molecule binders of Shh protein, primary screen, biochemical, small-molecule microarray, 635/667 nm fluorescence (AID 1151); settings: small-molecule microarray binding, 635 nm fluorescence; higher = more signal;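 also: Shh protein binding to compounds spotted on small-molecule microarray slides; score combines spot fluorescence intensity with signal-to-noise across triplicate slides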
[11] = E. coli DRC41 culture turbidity changes, primary screen, E. coli filamentation inducer project, strain DRC41, OD650, 48 h (AID 1152);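 also: E. coli MC1000 strain DRC41 lacking acrAB efflux pump and sulA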; settings: E. coli DRC41 (acrAB sulA), higher = more signal, called active from +8 up or from −8 down
[12] = small-molecule binders of probe aLefty1, primary screen, biochemical, small-molecule microarray, 635/667 nm fluorescence (AID 1153); settings: higher = more signal;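 also: score merges spot fluorescence with signal-to-noise ratio from the scanned slide images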
[13] = PSAC antagonists in infected red cells, primary screen, cell-based, P. falciparum Indochina, OD700, 1 h (AID 1154); settings: P. falciparum Indochina infected RBC osmotic lysis, higher = more signal, called active from +8 up or from −8 down
[14] = PSAC antagonists in infected red cells, primary screen, cell-based, P. falciparum Indochina, OD700, 2 h (AID 1155);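 also: lysis reports solute entry through the parasite surface anion channel PSAC; channel blockers reduce lysis of infected cells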; settings: P. falciparum Indochina infected erythrocytes, osmotic lysis OD700; higher = more signal, called active from +8 up or from −8 down
[15] = osmotic lysis modulators in infected erythrocytes, primary screen, PSAC antagonist project, cell-based, P. falciparum Indochina, OD700, 3 h (AID 1156); settings: higher = more signal, called active from +8 up or from −8 down
[16] = PSAC antagonists in infected red cells, primary screen, cell-based, P. falciparum Indochina, OD700, 18 h (AID 1157); settings: P. falciparum Indochina infected erythrocytes, osmotic lysis OD700, 18 h; higher = more signal, called active from +8 up or from −8 down
[17] = modulators of S6 phosphorylation in cells, primary screen, cell-based, A549, cytoblot, luminescence, serum-stimulated (AID 1158); settings: A549 phospho-S6 cytoblot, 5 h, higher = more signal;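 also: serum-stimulated A549 lung adenocarcinoma cells; signal is phosphorylated S6 detected by cytoblot immunostaining with HRP secondary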
[18] = molecular target: NADPH oxidase 2 (Homo sapiens) (UniProt P04839); assay: NOX2-dependent H2O2 signal modulators, primary screen, NOX inhibitor project, cell-based, HEK293-NOX2, PMA-stimulated, Amplex Red fluorescence (AID 1159); settings: 45 min, higher = more signal, called active from +8 up or from −8 down; also: test concentration not given here
NADPH oxidase 2 (Homo sapiens), sequence (P04839 whole entry, looked up): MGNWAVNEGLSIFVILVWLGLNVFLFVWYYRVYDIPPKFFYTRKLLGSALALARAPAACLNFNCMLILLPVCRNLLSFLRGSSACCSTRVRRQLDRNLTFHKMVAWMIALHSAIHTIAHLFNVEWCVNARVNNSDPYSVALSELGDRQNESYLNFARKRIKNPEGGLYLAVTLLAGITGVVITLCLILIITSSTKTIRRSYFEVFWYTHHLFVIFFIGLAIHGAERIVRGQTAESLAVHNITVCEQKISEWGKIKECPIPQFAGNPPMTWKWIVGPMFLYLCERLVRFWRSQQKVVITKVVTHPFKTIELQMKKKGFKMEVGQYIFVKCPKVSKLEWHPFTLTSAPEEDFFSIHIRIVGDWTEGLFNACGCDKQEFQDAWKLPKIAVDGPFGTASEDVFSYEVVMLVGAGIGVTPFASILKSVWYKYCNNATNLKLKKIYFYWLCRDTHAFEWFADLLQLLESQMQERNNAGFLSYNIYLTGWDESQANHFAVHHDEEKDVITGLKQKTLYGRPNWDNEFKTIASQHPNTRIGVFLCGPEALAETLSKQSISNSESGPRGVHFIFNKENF

[19] = molecular target: NADPH oxidase 4 (Homo sapiens) (UniProt Q9NPH5); assay: NOX4-dependent H2O2 signal modulators, primary screen, NOX inhibitor project, cell-based, HEK293-NOX4, tetracycline-induced, Amplex Red fluorescence (AID 1160); settings: 45 min, higher = more signal, called active from +8 up or from −8 down
NADPH oxidase 4 (Homo sapiens), sequence (Q9NPH5 whole entry, looked up): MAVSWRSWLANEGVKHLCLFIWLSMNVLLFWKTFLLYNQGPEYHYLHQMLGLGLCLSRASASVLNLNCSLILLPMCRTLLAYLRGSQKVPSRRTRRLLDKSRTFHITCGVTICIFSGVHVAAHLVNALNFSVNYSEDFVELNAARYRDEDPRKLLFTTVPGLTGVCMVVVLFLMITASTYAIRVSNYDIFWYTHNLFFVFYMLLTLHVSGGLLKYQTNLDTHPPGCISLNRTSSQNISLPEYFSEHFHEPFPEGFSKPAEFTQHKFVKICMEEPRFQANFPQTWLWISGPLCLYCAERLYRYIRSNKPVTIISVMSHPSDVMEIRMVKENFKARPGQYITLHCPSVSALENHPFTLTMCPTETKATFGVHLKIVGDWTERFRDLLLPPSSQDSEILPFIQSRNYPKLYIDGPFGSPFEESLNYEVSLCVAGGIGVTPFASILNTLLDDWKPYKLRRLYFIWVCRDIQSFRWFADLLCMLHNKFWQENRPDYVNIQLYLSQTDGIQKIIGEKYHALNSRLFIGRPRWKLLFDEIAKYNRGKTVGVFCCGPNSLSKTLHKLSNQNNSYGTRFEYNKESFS

[20] = molecular target: NADPH oxidase 5 (Homo sapiens) (UniProt Q96PH1); assay: NOX5-dependent H2O2 signal modulators, primary screen, NOX inhibitor project, cell-based, HEK293-NOX5, Amplex Red fluorescence (AID 1161); settings: HEK293-NOX5, ionomycin, 45 min, higher = more signal
NADPH oxidase 5 (Homo sapiens), sequence (Q96PH1 whole entry, looked up): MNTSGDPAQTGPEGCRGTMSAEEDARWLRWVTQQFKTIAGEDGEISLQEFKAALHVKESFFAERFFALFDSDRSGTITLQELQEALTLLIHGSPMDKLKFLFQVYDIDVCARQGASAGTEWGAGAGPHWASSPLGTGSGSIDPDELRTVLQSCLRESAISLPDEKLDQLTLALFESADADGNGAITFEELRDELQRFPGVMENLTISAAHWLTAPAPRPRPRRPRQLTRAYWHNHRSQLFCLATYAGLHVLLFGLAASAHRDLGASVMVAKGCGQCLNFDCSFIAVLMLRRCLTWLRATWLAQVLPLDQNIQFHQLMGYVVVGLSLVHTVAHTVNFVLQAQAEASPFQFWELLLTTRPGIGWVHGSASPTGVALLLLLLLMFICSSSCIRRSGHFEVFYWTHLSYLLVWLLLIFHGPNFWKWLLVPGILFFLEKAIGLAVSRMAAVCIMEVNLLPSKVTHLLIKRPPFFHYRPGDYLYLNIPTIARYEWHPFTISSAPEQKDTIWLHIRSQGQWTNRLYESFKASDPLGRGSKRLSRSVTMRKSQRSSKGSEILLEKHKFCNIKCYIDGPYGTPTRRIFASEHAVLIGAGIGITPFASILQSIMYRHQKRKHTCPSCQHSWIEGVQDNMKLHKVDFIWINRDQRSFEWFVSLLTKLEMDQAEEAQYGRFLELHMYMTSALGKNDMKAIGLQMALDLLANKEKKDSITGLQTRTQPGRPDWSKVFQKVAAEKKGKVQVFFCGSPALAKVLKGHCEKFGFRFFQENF

Structure (SMILES)	composite z-score [1]	z-score [2]	z-score [3]	z-score [4]	z-score [5]	composite z-score [6]	composite z-score [7]	composite z-score (Torsin-1A (Homo sapiens) [8])	composite z-score (Torsin-1A (Homo sapiens) [9])	composite z-score [10]	z-score [11]	composite z-score [12]	z-score [13]	z-score [14]	z-score [15]	z-score [16]	z-score [17]	z-score [18]	z-score [19]	z-score [20]
CCC#CCN(Cc1ccccc1Br)[C@H](/C=C/C1CC1)[C@@H](O)Cc1ccccc1	-0.679	-2.43 (inactive)	-1.23 (inactive)	2.67 (inactive)	-0.835 (inactive)	-0.529	-0.154	-0.806	0.0257	-0.643	2.06 (inactive)	-0.13	-0.224 (inactive)	-0.834 (inactive)	-0.239 (inactive)	-1.53 (inactive)	1.62	0.214 (inactive)	1.07 (inactive)	-1.2
COc1cc(NN2C(C(O)c3ccco3)C=CC3C(=O)N(C)C(=O)C32)cc(OC)c1OC (stereo not given)	0.259	1.06 (inactive)	0.184 (inactive)	0.815 (inactive)	1.06 (inactive)	0.536	0.288	1.27	1.04	0.0765	-1.82 (inactive)	0.429	0.715 (inactive)	0.959 (inactive)	0.214 (inactive)	1.1 (inactive)	-0.808	-1.95 (inactive)	-3.55 (inactive)	-2.81
COC(=O)[C@@]1(Cc2ccc(F)cc2)[C@H]2c3cc(C(=O)N4CCCC4)n(Cc4ccc(C)c(F)c4F)c3C[C@H]2CN1C(=O)c1ccccc1	-0.175	-0.944 (inactive)	-0.298 (inactive)	1.15 (inactive)	-0.177 (inactive)	-0.286	0.12	-0.259	-0.407	-0.472	-1.31 (inactive)	0.746	5.03 (inactive)	0.806 (inactive)	0.598 (inactive)	1.06 (inactive)	-0.389	-4.01 (inactive)	-7.95 (inactive)	-7.01
CCCCN1CC=CC23O[C@@H]4/C=C\CCCOC(=O)C4[C@H]2C(=O)N(CCO)[C@@H]3C1=O (stereo not given in full)	-0.703	-0.211 (inactive)	-1.29 (inactive)	-0.48 (inactive)	-0.681 (inactive)	-1.6	-0.128	-2.13	-1.59	-0.214	1.18 (inactive)	-0.297	0.978 (inactive)	1.05 (inactive)	0.504 (inactive)	0.628 (inactive)	-0.246	1.28 (inactive)	0.314 (inactive)	1.5
Cc1cc(C)c(C(O)C2C=CC3C(=O)N(c4ccccc4)C(=O)C3N2Nc2ccccc2F)c(C)c1 (stereo not given)	-0.122	0.224 (inactive)	-0.386 (inactive)	0.44 (inactive)	-0.425 (inactive)	0.563	0.122	-0.489	-0.395	0.0807	-1.56 (inactive)	-0.0111	1.33 (inactive)	1.35 (inactive)	-0.167 (inactive)	1.32 (inactive)	-0.855	-0.611 (inactive)	-0.918 (inactive)	-0.344
COCCOC(=O)N1C(=O)[C@@]2(c3cc(C#CCCO)ccc31)[C@H](c1ccc(OCCO)cc1)N1[C@H](c3ccccc3)[C@H](c3ccccc3)OC(=O)[C@H]1[C@@H]2C(=O)Nc1nc2ccccc2s1	0.508	-0.218 (inactive)	0.56 (inactive)	-0.618 (inactive)	-0.267 (inactive)	1.13	0.358	0.266	0.0474	1.97	-0.0929 (inactive)	0.181	3.74 (inactive)	1.5 (inactive)	0.258 (inactive)	0.678 (inactive)	-0.115	1.58 (inactive)	1.26 (inactive)	1.43
COC(=O)[C@@H]1N=C(c2ccc(OCCCO)cc2)O[C@@H]1c1ccccc1	-0.508	-1.64 (inactive)	-1.06 (inactive)	-0.594 (inactive)	-1.38 (inactive)	-0.913	-0.0762	1.01	0.695	-0.703	0.813 (inactive)	-0.717	24.5 (active)	12.5 (active)	-1.03 (inactive)	0.82 (inactive)	0.264	-0.499 (inactive)	1.02 (inactive)	-0.273
COc1ccc(C#Cc2ccc3c(c2)[C@]2(C(=O)N3)[C@H](c3ccc(O)cc3)N3[C@H](c4ccccc4)[C@H](c4ccccc4)OC(=O)[C@H]3[C@@H]2C(=O)Nc2nc3ccccc3s2)cc1	0.108	-1.62 (inactive)	-0.52 (inactive)	0.389 (inactive)	-0.513 (inactive)	1.02	0.0797	1.16	0.168	0.329	1.38 (inactive)	0.0994	0.92 (inactive)	0.347 (inactive)	2.43 (inactive)	0.59 (inactive)	0.498	1.13 (inactive)	-0.838 (inactive)	-1.34
COC(=O)[C@@]1(Cc2ccccc2)[C@H]2c3cc(C(=O)N4CCCC4)n(CCc4ccccn4)c3C[C@H]2CN1C(=O)c1ccccc1	0.372	-0.917 (inactive)	1.09 (inactive)	0.201 (inactive)	0.755 (inactive)	1.94	0.605	1.11	1.4	0.311	-1.5 (inactive)	0.928	1.93 (inactive)	0.0978 (inactive)	1.54 (inactive)	0.569 (inactive)	-0.266	0.267 (inactive)	0.311 (inactive)	-3.01
